From PubChem BioAssay AID651681 (Broad Institute, 2012)
The source made the active and inactive calls.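 Rule for the calls: active = compound with fitted CDK2 half-maximal potency at or below twice its top tested dose; inconclusive = flat curve near 30 to 70% inhibition, or poor fit; inactive = the rest.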

biological target: Cyclin-dependent kinase 2 (Homo sapiens) + Cyclin-A2 (Homo sapiens) (UniProt P20248+P24941); assay: blockade of human CDK2 kinase activity – biochemical, dry powder, set 3, selectivity assay for Dyrk1A inhibitor project, dose response (AID 651681); details: CDK2/cyclin A ADP-Glo luminescence, histone H1 peptide; series mostly up to 10 µM; inhibition: at the top concentration
Sequence (P20248 whole entry, looked up, one chain of several): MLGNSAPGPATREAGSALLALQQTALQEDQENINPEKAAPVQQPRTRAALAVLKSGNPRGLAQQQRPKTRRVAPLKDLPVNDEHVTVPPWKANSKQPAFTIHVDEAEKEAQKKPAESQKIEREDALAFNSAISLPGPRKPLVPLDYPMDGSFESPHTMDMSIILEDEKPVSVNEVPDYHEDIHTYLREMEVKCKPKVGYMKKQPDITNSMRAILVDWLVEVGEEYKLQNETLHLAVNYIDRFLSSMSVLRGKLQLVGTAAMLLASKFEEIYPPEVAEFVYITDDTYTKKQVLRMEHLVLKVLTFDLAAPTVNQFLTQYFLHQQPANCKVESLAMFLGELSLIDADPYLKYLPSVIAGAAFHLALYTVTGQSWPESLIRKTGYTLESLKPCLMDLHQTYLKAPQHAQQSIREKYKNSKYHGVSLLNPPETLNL

inhibition, inactive:
COc1ccc2c(Cl)c(C(=O)NC(C)C)sc2c1 6.28%, COc1ccc2nc(NC(=O)CN(C)S(=O)(=O)c3ccc(F)cc3)sc2c1 -9.78%, O=C(NCc1ccccc1)c1sc2ccccc2c1Cl -4.08%, COc1ccc(S(=O)(=O)N2CCCC(C(=O)Nc3nc4ccccc4s3)C2)cc1 (configuration not stated) -4.81%, Cc1cccc2sc(NC(=O)CN(C)S(=O)(=O)c3ccc(Cl)cc3)nc12 6.5%, CN(CC(=O)Nc1nc2ccccc2s1)S(=O)(=O)c1ccc(Cl)cc1 -5.95%, COc1ccc(OC)c(CNC(=O)c2sc3ccccc3c2Cl)c1 -6.17%, COc1ccc(NC(=O)C2CCCN(S(=O)(=O)c3cccc4nonc34)C2)cc1 (configuration not stated) -3.75%, CN(CC(=O)Nc1nccs1)S(=O)(=O)c1ccc(Cl)cc1 8.85%, Cc1sc(NC(=O)CSCc2ccccc2)nc1-c1ccccc1 -1.28%, COc1ccc(C2=Nn3c(nnc3-c3cccnc3)SC2)cc1OC 7.94%, CN(CC(=O)Nc1nc2ccc(Cl)cc2s1)S(=O)(=O)c1ccc(C#N)cc1 -6.67%, COc1ccc(OC)c(C2=Nn3c(nnc3-c3ccccc3)SC2)c1 1.24%, COc1ccc2nc(NC(=O)C3CCCN(S(=O)(=O)c4cccc5nonc45)C3)sc2c1 (configuration not stated) -1.81%, COc1ccc2c(Cl)c(C(=O)NCc3ccccc3)sc2c1 0.997%, COc1ccc2nc(NC(=O)C3CCCN(S(=O)(=O)c4cccc5cccnc45)C3)sc2c1 (configuration not stated) -13.3%, COc1ccc(C2=Nn3c(nnc3-c3ccncc3)SC2)cc1 9.2%, CN(CC(=O)Nc1nc2ccc(Cl)cc2s1)S(=O)(=O)c1ccc(Cl)cc1 -5.29%, CN(CC(=O)Nc1nc2ccc(F)cc2s1)S(=O)(=O)c1ccc(Cl)cc1 -5.71%, COc1ccc(-c2csc(NC(=O)CSCC(=O)N3CCCC3)n2)cc1 -7.89%, CCCCN(c1nc2ccccc2s1)S(=O)(=O)c1ccc(Cl)cc1 8.6%, COc1ccc2c(Cl)c(C(=O)NCc3cccnc3)sc2c1 -2.3%
